In general, inhibition refers to the drop in the measured response relative to a control, in per cent.

The whole screen tested about 290,000 compounds, of which about 27,000 (9.3%) were called active. Rule as the data show it: active = inhibition mostly above about 28% (no sharp cut-off); inactive = mostly below about 43%. This excerpt belongs to a sample that is enriched for actives.

The nature of the experiment: A qHTS for Small Molecule Inhibitors of Shiga Toxin. Also: 0% is about no effect. The note with it: Vero cells, Shiga toxin protein synthesis inhibition reporter; at 38.7 µM, hits give high values. For orientation: Quantitative high-throughput screening tests each substance at several concentrations.
As for `CCc1c(C)c2ccc(OC3CCCCC3=O)cc2oc1=O` (stereo not drawn), the inhibition was 28% (inactive).
The same measure for `O=C(O)CCn1c(Cc2ccccc2)nc2ccccc21`: 22.4% (inactive); for `O=C(Cn1nc(C(=O)O)c2ccccc2c1=O)Nc1ccc(F)cc1`: -3.59% (inactive); for `Cc1cccc(N2CCN(C(=O)c3cccc(S(=O)(=O)N4CCc5ccccc5C4)c3)CC2C)c1` (stereo not drawn): -8.81% (inactive).
The same measure for `CC(=O)c1c(C)oc2ccc(NS(=O)(=O)c3ccc(C(=O)O)cc3)cc12`: 18.1% (inactive); for `COc1ccc(CN2CCCC(N3CCc4ccccc4C3)C2)c(O)c1` (stereo not drawn): -7.05% (inactive); for `O=C(CSc1nnc2ccc(-c3ccncc3)nn12)N1CCCCC1`: -15.9% (inactive).
For `CC(CCc1ccccc1)NC(=O)c1ccc(Br)o1` (stereo not drawn), the inhibition was 0.792% (inactive).
As for `COc1ccccc1CNC(=O)c1ccc(CS(=O)(=O)c2ccccc2)o1`, the figure is 2.09% (inactive); as for `COc1ccc(NC(=O)CCCN2C(=O)C(c3ccccc3)Oc3cccnc32)cc1` (stereo not drawn), -5.94% (inactive); as for `O=C(O)/C=C/C(=O)Nc1ccc(F)cc1F`, -11.9% (inactive).
Turning to `Cc1ccc(C)c(NC(CC(=O)c2ccccc2)C(=O)OCC(=O)c2cccs2)c1` (stereo not drawn), the inhibition is -2.14% (inactive).
As for `Cc1cc(C)c(C(=O)CSc2nc(C)cc(=O)[nH]2)c(C)c1`, the inhibition is -13.9% (inactive).
For `Cc1cc(N/C=C\C(=O)c2ccc(Cl)c(Cl)c2)no1`, the inhibition is 59.9% (active).
As to `COc1ccc(S(=O)(=O)NCC(=O)NC2CC2)cc1OC`, the inhibition was -5.35% (inactive).
For `O=C(NCc1cccs1)c1ccc2c(c1)ncn2C1CCCC1`, the inhibition was 38% (active).
For the compound `CCC(O)CNc1nc(-n2nc(C)cc2C)nc2sc3c(c12)CC(C)(C)OC3` (stereo not drawn), the inhibition was -11.2% (inactive).
As for `CSc1ccccc1NC(=O)c1cc(C2CC2)on1`, the figure is 19.8% (active).
`CC1CCN(C(=O)c2ccc3c(c2)NC(=O)CN3)CC1`: the inhibition was -6.93% (inactive).
Take `CCC(C(=O)NCc1cccnc1)n1nc(C)c2sc3ccccc3c2c1=O` (stereo not drawn): the inhibition was -2.63% (inactive).
In the case of `CCOc1ccc(N2CC(C(=O)NCc3ccccn3)CC2=O)cc1` (stereo not drawn), the inhibition is -7.37% (inactive).
The same measure for `O=C(Cc1ccc(Cl)cc1)NC1CCS(=O)(=O)C1` (stereo not drawn): 1.56% (inactive); for `COc1ccc(C2/C=C\CN(Cc3ccco3)C(C)C(=O)N2Cc2ccc(F)cc2)cc1` (stereo not drawn): -2.61% (inactive); for `CC(O)C(NS(=O)(=O)c1ccc(Cl)cc1)C(=O)OCc1cc([N+](=O)[O-])cc2c1OCOC2` (stereo not drawn): -12.1% (inactive).
On to `Cc1nn(-c2ccccc2)c(C)c1NC(=O)CCl`, for which the inhibition is 16.7% (inactive).
The same measure for `CCn1cc(/C=C(\NC(=O)c2cc(OC)c(OC)c(OC)c2)C(=O)N2CCN(C)CC2)c2ccccc21`: -5.81% (inactive); for `Cc1noc(C)c1-c1ccc2ncnc(NC(C)c3ccco3)c2c1` (stereo not drawn): 30.2% (inactive).
For the compound `COC(=O)Nc1ccc(S(=O)(=O)Nc2cc(OC)nc(OC)n2)cc1`, the inhibition is -3.18% (inactive).
On to `O=[N+]([O-])c1ccc2oc(-c3cccc(O)c3)nc2c1`, for which the inhibition is 47.7% (active).
As for `Cc1cc(N(C)C)nc(Cl)n1`, the figure is -9.68% (inactive).
On to `COc1cccc(N(CC(=O)N2CCc3ccccc3C2)S(C)(=O)=O)c1`, for which the inhibition was -19.6% (inactive).
As for `O=c1oc2ccccc2cc1-c1cn(-c2ccccc2)c(=S)[nH]1`, the figure is 24.5% (inactive); as for `CC(C)(C)C1CCC(C(=O)NCC(c2cccs2)N2CCOCC2)CC1` (stereo not drawn), -2.93% (inactive).
The same measure for `CS(=O)(=O)N1CCCC(C(=O)Nc2ccccc2C(F)(F)F)C1` (stereo not drawn): -10% (inactive); for `O=C(CN1CCN(S(=O)(=O)c2ccc(F)cc2)CC1)NC1CC1`: -30.6% (inactive).
The same measure for `Cc1ccc2[nH]cc(CCNC(=O)C3CCCCC3)c2c1`: -0.198% (inactive).
On to `COc1ccc(C(=O)Nc2sc(C)c(C)c2CN2CCOCC2)cc1`, for which the inhibition is 82.5% (active).
The same measure for `Cc1ccc(-c2noc(CSc3nnc(-c4ccccc4)n3C)n2)cc1`: -2.98% (inactive); for `CC(C)=CCN1CCN(Cc2cc3ccccc3[nH]2)CC1CCO` (stereo not drawn): 1.5% (inactive); for `Cn1c(CO)cnc1SCc1ccccc1`: 65.8% (active).
In the case of `Cc1cccc(-c2noc(-c3ccc(F)cc3)n2)c1`, the inhibition is 152% (active).
Take `Cn1c(CCN2CCCCCC2)nc2cc(NC(=O)Nc3ccccc3)ccc21`: the inhibition is 73.3% (active).
The same measure for `Cc1ccc2nc(SCC(=O)NC3CCCC3)[nH]c2c1`: -2.14% (inactive).
The same measure for `O=C(NN=C1CCC(=NNC(=O)c2cccnc2)CC1)c1cccnc1`: 45.2% (inactive); for `O=S(=O)(Nc1ccccc1Cl)c1cccc2nsnc12`: -3.15% (inactive); for `CN(CC(=O)NCc1ccncc1)S(=O)(=O)c1ccc(Br)cc1`: 9.73% (inactive).
The same measure for `Cc1c(NC(=O)Nc2ccccc2)cccc1[N+](=O)[O-]`: -38.1% (inactive).
In the case of `CC(O)c1cccc(NC(=O)Cc2cccc3ccccc23)c1` (stereo not drawn), the inhibition is 0.246% (inactive).
The same measure for `COc1ccc(-c2cc3ccc(OCc4nn[nH]n4)cc3oc2=O)cc1`: 10.3% (inactive).
As for `COc1ccc(/C=C2\SC(=O)N(CCC(=O)NC3CCS(=O)(=O)C3)C2=O)cc1` (stereo not drawn), the figure is 65.1% (active); as for `COc1ccc(Cc2nnc(SC)[nH]c2=O)cc1`, -10.4% (inactive); as for `Cc1nn(C)c(C(=O)NNC(=S)NC2CCCCC2)c1Cl`, 14.6% (inactive).
For `COc1ccc(CCCc2nnc(SCc3nc4ccccc4c(=O)[nH]3)n2C)cc1`, the inhibition was -10.2% (inactive).
With `Cc1cc(C)c(NC(=O)CN2CCCCCC2)c(C)c1`, the inhibition is 83.4% (active).
In the case of `COc1ccc2[nH]cc(/C=C(/C#N)S(=O)(=O)c3ccccc3)c2c1`, the inhibition was -6.23% (inactive).
The same measure for `CCc1nnc(NC(=O)CSCc2cc(=O)n3cc(C)sc3n2)s1`: 9.5% (inactive).
As for `CCc1ccc(NC(=O)N2CCc3ccccc3C2)cc1`, the figure is 120% (active).
The same measure for `O=C(N/N=C/c1ccc([N+](=O)[O-])cc1)C(=O)N1CCCC1`: 19% (inactive); for `CC(/C=N/NC(=O)c1ccncc1)=C\c1ccco1`: 27% (inactive); for `FC(F)(F)c1nnc2sc(-c3ccco3)nn12`: 7.08% (inactive).
`COc1ccc2nc(SCc3ccccc3)nc(C)c2c1`: the inhibition was 70.1% (active).
Turning to `CCc1nnc(NC(=O)c2cccc(S(=O)(=O)N(C)c3ccc(OC)cc3)c2)s1`, the inhibition was -10.6% (inactive).
The same measure for `CCc1ccc(NC(=O)Cn2nnc(C(=O)NCc3ccc4c(c3)OCO4)c2N)cc1`: 0.685% (inactive); for `C=CCNc1ncnc2ccc(Br)cc12`: -28.8% (inactive); for `O=C(c1cc2ccccc2o1)N1CCN(Cc2ccccc2)CC1`: 22.5% (inactive).
The same measure for `CCCCC(=O)Nc1nnc(S(=O)(=O)N(C)Cc2ccco2)s1`: 10.1% (inactive); for `Cc1ccc(S(=O)(=O)N[C@@H](Cc2ccccc2)C(=O)N2CCC(C(=O)N[C@H](C(=O)O)C(C)O)CC2)cc1` (stereo partly drawn): -8.35% (inactive); for `Cn1c(=O)oc2cc(S(=O)(=O)NCCC(=O)NCc3ccccc3Cl)ccc21`: -2.59% (inactive).
`COc1ccc(Cl)cc1CSc1ncn[nH]1`: the inhibition is 4.03% (inactive).
As for `CCOC(=O)C1(CCOc2ccccc2)CCN(Cc2cc(OC)cc(OC)c2)CC1`, the figure is -16.1% (inactive).
The same measure for `COc1ccc(C(=O)N/N=C(\C)CC(=O)Nc2ccc(Cl)cn2)cc1`: 97.1% (active); for `Cc1nn(C)c(Cl)c1CN1CCC(Oc2ccc(C(=O)N3CCCC3)cc2)CC1`: -30.4% (inactive).
Turning to `Cc1ccc(C(CNC(=O)Nc2ccccc2)N2CCN(C)CC2)cc1` (stereo not drawn), the inhibition was -3.91% (inactive).
The same measure for `CC(C)=NN1C(=O)c2ccccc2NC1(C)C`: 91.4% (active); for `O=C(COc1ccc2c3c(c(=O)oc2c1)CCCC3)NCC(O)c1ccccc1` (stereo not drawn): -3.53% (inactive); for `COc1cc(CNCc2ccc3c(c2)OCO3)c([N+](=O)[O-])cc1OC`: 16.9% (inactive).
Turning to `O=C(CCn1c(=S)[nH]c2cc3c(cc2c1=O)OCO3)NCc1ccc(Cl)cc1`, the inhibition was 1.66% (inactive).
The same measure for `O=C(Cn1cc(C(=O)C2CC2)c2ccccc21)Nc1ccccc1Cl`: -2.68% (inactive); for `NS(=O)(=O)c1ccccc1NC(=O)c1c(O)c2ccccc2[nH]c1=O`: 86% (active).
The same measure for `Cc1cc(C)cc(N(CC(=O)NC2CCCC2)C(=O)CCC(=O)Nc2cc(C)on2)c1`: -3.5% (inactive).
Take `CC1CCN(c2ccc(C(=O)Nc3nnc(C4CC4)s3)cc2[N+](=O)[O-])CC1`: the inhibition is 1.09% (inactive).
Turning to `CC1CCCCN1C(=S)NCc1ccccc1` (stereo not drawn), the inhibition is -6.29% (inactive).
The same measure for `O=C(N=C1SC2CS(=O)(=O)CC2N1c1cc(Cl)ccc1Cl)C1CC1` (stereo not drawn): -4.57% (inactive); for `CCOc1ccc(NC(=O)NNC(=O)c2ccc(Cl)cc2Cl)cc1`: 13.5% (inactive); for `O=C(N/N=C/c1c[nH]c2ccccc12)c1ccccc1O`: 46.2% (active).
Take `Cc1cccc(NC(=O)CSc2nnc(-c3ccco3)o2)c1`: the inhibition is -23.3% (inactive).
As for `COc1cc(C(C)=O)ccc1OC(=O)CN1C(=O)c2ccccc2C1=O`, the figure is -4.18% (inactive); as for `Cc1ccc(CNC(=O)[C@@H](NC(=O)Cc2ccccc2)C(C)C)cc1`, -12.1% (inactive); as for `O=C(NCc1ccccc1)c1ccc(S(=O)(=O)Nc2cccc(C(F)(F)F)c2)cc1`, -3.31% (inactive).
As for `O=C(/C=C/c1ccco1)Nc1ccc(Oc2ccccc2)cc1`, the figure is 80.2% (active); as for `O=C(Nc1nc2ccc([N+](=O)[O-])cc2s1)c1ccc(S(=O)(=O)N2CCCc3ccccc32)cc1`, -9.77% (inactive); as for `CC(NC(=O)c1cc(-c2ccccc2)on1)c1ccccc1` (stereo not drawn), 0.984% (inactive).
For `CCOC(=O)C1CCN(C(=O)Cn2nc(C)c3c(C)n(-c4ccccc4)nc3c2=O)CC1`, the inhibition is -6.47% (inactive).
